Test results: PubChem BioAssay
Activity calls are given as the source filed them. How the calls were made is not given here.

Biological target: Pantothenate synthetase (Mycobacterium tuberculosis (strain ATCC 25618 / H37Rv)) (UniProt P9WIL5)
Experiment: Coupled enzyme confirmation of inhibitors against recombinant Mtb PanC (AID 375);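 further: 0% = full reaction with vehicle and 100% = no enzyme background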
Details: coupled enzyme assay; at 10 µM, active compounds read high

Sequence of Pantothenate synthetase (Mycobacterium tuberculosis (strain ATCC 25618 / H37Rv)) (P9WIL5 whole entry, looked up): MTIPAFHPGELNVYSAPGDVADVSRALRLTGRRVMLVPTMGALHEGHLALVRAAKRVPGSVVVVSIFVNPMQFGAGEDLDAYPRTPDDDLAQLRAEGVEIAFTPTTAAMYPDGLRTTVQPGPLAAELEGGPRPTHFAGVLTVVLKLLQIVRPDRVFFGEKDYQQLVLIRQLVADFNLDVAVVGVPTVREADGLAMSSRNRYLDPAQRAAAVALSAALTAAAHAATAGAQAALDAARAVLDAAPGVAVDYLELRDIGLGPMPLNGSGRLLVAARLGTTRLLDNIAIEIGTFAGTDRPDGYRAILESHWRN

Compound | inhibition
CCN(CC)CCCNC(=O)c1nn(-c2ccc(OC)cc2OC)c(=O)c2ccccc12 | 0% (inactive)
CC1Cc2nc(SCC(N)=O)n(Cc3ccccc3)c(=O)c2S1 (stereo not given) | 0% (inactive)
Cc1nn(C)cc1/C=N/O | 0% (inactive)
CC(=O)N1CCN=C1SCc1c(F)cccc1Cl | 2% (inactive)
CC1Cc2nc(SCC(=O)Nc3ccccc3F)n(C)c(=O)c2S1 (stereo not given) | 7% (inactive)
COc1cccc(C(=O)Nc2ccc(N(C)C)cc2)c1OC | 8% (inactive)
O=C(CSc1nnc(SCc2ccc(Cl)cc2)s1)N1CCN(C(=O)c2ccco2)CC1 | 7% (inactive)
c1ccc2c(c1)CC(N1CCCCC1)c1ccccc1N2 (stereo not given) | 0% (inactive)
Cc1cccc(NC(=O)Nc2cccc(C#N)c2)n1 | 1% (inactive)
Cc1ccc(N2C(=O)c3ccccc3C2Nc2cccnc2)nc1 (stereo not given) | 1% (inactive)
CN(c1ccccc1C(N)=O)S(=O)(=O)c1ccccc1 | 10% (inactive)
COc1ccc(C2=NOC(C(=O)NC3CCCCC3)C2)cc1OC (stereo not given) | 2% (inactive)
COc1ccc(-n2c(=O)c3c4c(sc3n3cnnc23)CC(C)CC4)cc1 (stereo not given) | 1% (inactive)
CCN(C(=O)c1cc2cc3ccc(C)cc3nc2o1)c1ccc(OC)cc1 | 6% (inactive)
c1ccc2c(c1)sc1nnnn12 | 12% (inactive)
CC(C)Cn1c(-c2ccc(F)cc2)n[nH]c1=S | 0% (inactive)
COc1ccc(-c2noc(CN3C(=O)c4ccccc4C3=O)n2)cc1 | 0% (inactive)
Clc1ccccc1OCc1nn2c(-c3ccncc3)nnc2s1 | 0% (inactive)
CC(C)CC(c1nnnn1CC1CCCO1)N1CCN(Cc2ccc3c(c2)OCO3)CC1 (stereo not given) | 0% (inactive)
CC1(C)NC(=O)N(CC(O)CN2CCCCC2)C1=O (stereo not given) | 0% (inactive)

Compound | inhibition
Cc1noc(NS(=O)(=O)c2ccc(N3C(=O)c4ccccc4C3=O)cc2)c1C | 3% (inactive)
CC(C)C(CO)NC(=O)CC(=O)NC(CO)C(C)C (stereo not given) | 2% (inactive)
CC1CCN(C(=O)c2cc(-c3ccc(Cl)c(Cl)c3)on2)CC1 | 3% (inactive)
Cc1nccn1CCCN1C(=O)OC2(CCCCC2)C1(C)O (stereo not given) | 0% (inactive)
Cc1ccc(S(=O)(=O)N2C(=O)CCC2C(=O)Nc2ccc3c(c2)OCCO3)cc1 (stereo not given) | 0% (inactive)
CCCc1ccc(S(=O)(=O)NCCc2ccncc2)cc1 | 0% (inactive)
COCCNC(=O)CCc1nc(-c2ccccc2)no1 | 0% (inactive)
CN(Cc1cccs1)CC(O)COCc1ccco1 (stereo not given) | 0% (inactive)
Cn1c(=O)c2ncn(CC(=O)NCCOc3ccc(C(C)(C)C)cc3)c2n(C)c1=O | 0% (inactive)
COc1cccc(C2CC(=O)Nc3cc4c(cc32)OCCO4)c1OC(C)C (stereo not given) | 1% (inactive)
CCOCCCNC(=O)Cn1cc2c(n1)CCCCC2 | 2% (inactive)
CC(=O)c1ccc(Oc2cc(C)nc(-n3nc(C)cc3C)n2)cc1 | 4% (inactive)
O=C(NCCN1CCOCC1)C1CC(=O)N(c2ccc(F)c(Cl)c2)C1 (stereo not given) | 7% (inactive)
COc1cc(C(=O)N2CCC(NC(=O)C(Cc3ccc(C)cc3)NC(C)=O)CC2)cc(OC)c1OC (stereo not given) | 3% (inactive)
COc1ccccc1S(=O)(=O)Cc1ccc(C(=O)N2CCN(c3ccccn3)CC2)o1 | 0% (inactive)
CCCCn1nnc(NC(=O)Cc2ccc(Cl)cc2)n1 | 0% (inactive)
CC(CCC(=O)Nc1nncs1)C(=O)O (stereo not given) | 1% (inactive)
CCS(=O)(=O)Nc1ccc(C(=O)CC2(O)C(=O)Nc3ccccc32)cc1 (stereo not given) | 14% (inactive)
Cc1cccc(CCNC(=O)C2CCCN(S(=O)(=O)c3cnc[nH]3)C2)c1 (stereo not given) | 5% (inactive)
COc1cc(C(O)c2nc3ccccc3n2C)cc(OC)c1OC (stereo not given) | 0% (inactive)
